Most compounds without a hit are left out; they make up all but 14% or so of the library.
MARV entry inh = blocks Marburg virus binding to or entry into cells; Marburg virus pseudotyped entry inhibition, cell reporter; AID 540276; 1.8% of 300,000 active; Potency, µM (series often up to 37.8 µM), for the others: top-dose activity change, negative = inhibition, actives largely listed as inhibitors; calls by dose curve; tested in HEK293 cells; note: potency is the fitted concentration of half-maximal effect
Pf growth 48h = inhibits P. falciparum growth in the first generation, 48 h. P. falciparum luciferase growth in erythrocytes, 48 h. Potency, µM (top dose mostly 28.7 µM), inactives show at the top dose activity change, negative = inhibition, actives largely listed as inhibitors. 5.9% of 310,000 active; note: potency is the fitted concentration of half-maximal effect
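Firefly luciferase activity from engineered P. falciparum reports growth; inhibitors lower the luminescent signal. Cultures contained 2% hematocrit erythrocytes at 0.1% final parasitemia.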
LASV entry inh = Lassa virus entry inhibition | Lassa virus pseudotype entry inhibition, cell reporter | Potency, µM (highest dose often 37.9 µM), for the others: at the highest dose activity change, negative = inhibition, most hits filed as inhibitors | 1.2% of 300,000 active | AID 540256; calls by dose curve; tested in HEK293 cells; note: potency is the fitted concentration of half-maximal effect; nearly all actives have a fitted effect of over 50% in size
Pf growth 96h = inhibits malaria parasite growth, 96 h | Potency, µM (titrated, usually from 28.7 µM), inactives show at the top dose activity change, negative = inhibition, most hits filed as inhibitors | AID 504834 | 6.9% of 320,000 active | P. falciparum luciferase reporter growth, 96 h; note: potency is the fitted concentration of half-maximal effect
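Luminescence readout: decreased luciferase signal marks inhibited growth of reporter-expressing P. falciparum in infected red cells (2% hematocrit, 0.05% parasitemia final), exposed to compound two generations (96 h, 37 C, 5% CO2).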
HCV inhibitor = inhibitors of hepatitis C virus infection; Huh7.5.1 HCVcc-Cre infection, luciferase reporter, 44 h; Potency, µM (highest dose often 41.8 µM), for inactives: at the highest dose activity change, negative = inhibition, hits mostly inhibitors; 3.4% of 340,000 active; note: potency is the fitted concentration of half-maximal effect
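1,000 cells/well; 4 h culture; + compound; + HCVcc-Cre (~0.5 moi); 44 h; luciferase substrate, RT 15 min; read 15 sec.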
HCMV antiviral = inhibitors of human cytomegalovirus; 4.5% of 410,000 active; HFF cells, HCMV-luciferase reporter, 72 h; hits give low values; activity change, negative = inhibition, % at 57.5 µM; AID 1259415; in the data active = activity change below about -60%; inconclusive = no clear call, values can overlap the other calls; inactive = above about -39%
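Inhibition of viral replication was scored as loss of reporter luminescence in HFFs infected with HCMV-luciferase (MOI 1 PFU/cell) for 72 h; compounds tested at 2 doses, normalized to buffer and Salinomycin controls.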
* marks the source's active call; other numbers are inactive results; ? = inconclusive; . = no result given; + = active, no number; [ ] = another dose, or the depositor's remark. Unless noted, calls come from the whole dose curve; as a rule, active = well fitted inhibition curve with a large enough effect; inconclusive = small, poorly fitted or top-dose-only effect, or another doubt; inactive = no such curve, though single readings can be large or run the other way. % is set by controls: 0 for no effect and ±100 for the full control effect.

SMILES | MARV entry inh | Pf growth 48h | LASV entry inh | Pf growth 96h | HCV inhibitor | HCMV antiviral
Cc1cc(C)c(NC(=O)c2cc(C(=O)O)ccc2C(=O)O)c([N+](=O)[O-])c1 | -1%[46.1 µM] | -5% | 21% | 2.3µM* | 2% | -30
CCCCCCCCNS(=O)(=O)CCNCc1ccco1 | . | . | ? | . | 15% | 12
COc1cccc(/C=N/NC(=O)Cn2nc(C)c([N+](=O)[O-])c2C)c1O | ? | 12µM* | ? | ? | ? | 18
COc1ccc(CNC(=O)Nc2ccc([N+](=O)[O-])cc2)cc1 | . | . | . | . | -16%[8.37 µM] | -10
CCOC(=O)Cn1c(=O)oc2cc(S(=O)(=O)N3CCn4c3nc3ccccc34)ccc21 | . | -11% | . | 15µM* | 0% | 14
Cc1ccc(N(CC(=O)N2CCN(c3ccccc3F)CC2)S(=O)(=O)c2c(C)noc2C)cc1 | ? | ? | ? | 9.3µM* | 7% | -18
CCOC(=O)C1CCN(C(=O)c2cc3ccc4ccc(C)[nH]c4c3n2)CC1 | . | . | 13%[46.1 µM] | . | . | 71
COc1ccccc1CNc1ncnc2c1c(-c1ccccc1)cn2-c1cccc(C)c1 | . | . | -14%[46.1 µM] | . | . | -60*
COCCN1C[C@@H](CO)O[C@@H](n2cnc3c(N(C)C)ncnc32)C1 | . | . | . | . | . | 12
O=C(Cc1ccccc1)Nc1nc(-c2cccc([N+](=O)[O-])c2)cs1 | -12% | 8% | -4% | ? | 5% | -8
CC(NC(=O)COC(=O)c1cn(-c2ccccc2)nc1-c1cccs1)c1ccccc1 (stereo not drawn) | -21% | . | 22% | 3.3µM* | 2% | -13
COC(=O)[C@@H]1CC[C@H](C)[C@@H](c2ccc(C)cc2)N1C(=O)c1ccc(C=NO[C@@H](C)c2cn([C@H](CO)Cc3ccccc3)nn2)cc1 | 5%[14.2 µM] | . | -7%[14.3 µM] | . | . | .
O=C1C(=O)N(C2CCN(C(=O)c3ccccc3F)CC2)CCN1Cc1ccc(F)cc1 | . | . | ? | . | . | 13
COC(=O)[C@H](CC(C)C)N(Cc1ccc(Br)cc1)S(=O)(=O)CCl | . | . | 7%[46.1 µM] | . | . | .
COc1ccc([C@]23Cc4cc(C#N)ccc4[C@H](O2)c2c(cc(C)n(-c4ccccc4)c2=O)O3)cc1 | 2%[14.2 µM] | . | . | . | . | .
C=CCNC(=O)CN1C(=O)NC(C)(c2ccc(OC)cc2)C1=O (stereo not drawn) | 4%[46.1 µM] | 34% | 23% | 19% | 12% | -99*
O=C(Nc1ccnn1C1CCN(Cc2cccnc2)CC1)c1ccccc1Cl | 13% | 0% | ? | ? | 10% | -7
CCCNC(=O)OC[C@H]1O[C@H](CCON=C(C)CCC(=O)OC[C@H]2O[C@H](C#Cc3ccccc3)C=C[C@H]2Oc2ccc(C)cc2)C=C[C@H]1Oc1ccc(OC)cc1 | -29%[14.2 µM] | . | . | . | . | .
COc1ccc(/C=C2\SC(N3CCc4ccccc4C3)=NC2=O)cc1 | ? | ? | ? | ? | -6% | 29
CC(=O)Nc1sc2c(c1C#N)CC(C)(C)NC2(C)C | -1% | 9% | -2% | . | -10% | 21
COc1ccc(NC(=O)CCc2ccccc2)cc1S(=O)(=O)N1CCCCC1 | ? | ? | -18% | ? | -13% | ?
CCOC(=O)c1ccc(NC(=O)c2nccnc2C(=O)O)cc1 | . | . | . | -24% | 10% | -75*
CCOC(=O)N1CCC(NC(=O)C2CCCN(S(=O)(=O)c3ccc4c(c3)oc(=O)n4C)C2)CC1 (stereo not drawn) | 9% | 9% | -16% | . | 13% | -63*
C(=N\Nc1nccc(-c2cccnc2)n1)/c1ccccc1 | . | ? | . | 130% | 13% | -1
Cc1oc(-c2ccccc2Cl)nc1CS(=O)(=O)CC(=O)NCc1ccc(F)cc1 | -13%[46.1 µM] | . | 3%[46.1 µM] | . | . | -14
SMILES | MARV entry inh | Pf growth 48h | LASV entry inh | Pf growth 96h | HCV inhibitor | HCMV antiviral
CCc1ccccc1NC(=O)Cn1nnc(C(=O)Nc2ccc(OC)c(OC)c2)c1N | . | . | ? | . | . | -28
CCNC(=S)N1CCN(c2nc(-c3ccc(F)cc3)cs2)CC1 | . | -11% | . | 8% | ? | -61*
CC(C)C1Cc2[nH]c(=S)[nH]c(=O)c2C(c2ccc(F)cc2)O1 (stereo not drawn) | . | . | . | . | . | -5
COc1cc(-c2cc3n(C)c(C)c(CCC(=O)O)c(=O)n3n2)cc(OC)c1OC | 7%[46.1 µM] | . | -1%[46.1 µM] | . | . | 4
COC(=O)c1ccc(/C=N/NC(=O)CC(=O)NC2CCCCC2)cc1 | 8%[46.1 µM] | 2% | 0% | 31% | 10% | ?
Cc1cc(NCCCCCCCNc2cc(C)nc3cc([N+](=O)[O-])ccc23)c2ccc([N+](=O)[O-])cc2n1 | ? | . | ? | . | 10µM* | -24
CN(C)CC/C=C1/c2ccccc2Sc2ccc(Cl)cc21 | . | 10µM* | . | ? | 14µM* | -24
Cc1nn(-c2ccc(N3CCOCC3)nn2)c(C)c1CCC(=O)NCc1ccc(OC(C)C)cc1 | . | . | -18%[46.1 µM] | . | . | -4
O=[N+]([O-])c1cccc(NC(=S)NCCc2ccccc2)c1 | ? | ? | -5% | -33% | 13µM* | -95*
COc1cc(/C=C(\C#N)c2nc3ccccc3[nH]2)ccc1OCc1cccc(C(F)(F)F)c1 | ? | . | ? | . | . | -87*
COc1cc(Cn2ccnc2)c(OC)cc1Cn1ccnc1 | -15% | 9.3µM* | ? | ? | 24% | 62
O=C(NCc1ccc(Cl)cc1)N1CCN(C(=O)c2ccccc2)CC1 | . | . | . | . | . | -28
O=C(c1cc2c(=O)n3ccccc3nc2s1)N1CCOCC1 | -2% | 111% | ? | 5.2µM* | 7% | 29
CCOC1=C2CN(S(=O)(=O)c3ccc(C)cc3)[C@@H](c3cccs3)C[C@H]2[C@H]2C(=O)N(c3ccccc3)C(=O)[C@H]2C1 | . | . | . | . | . | -13
COC(=O)Cn1cc(C#N)c2ccccc21 | 10% | -3% | 8% | 30% | 25% | 6
COc1cccc(C(C(=O)NC(C)(C)C)N(Cc2ccc(F)cc2)C(=O)CCC(=O)Nc2cc(C)on2)c1OC (stereo not drawn) | -1%[46.1 µM] | 13µM* | -21% | ? | -19% | -27
CN(C(=O)c1ccccc1C(=O)OCC(=O)c1ccc(F)cc1)c1ccccc1 | . | 8.3µM* | . | ? | -1% | 0
COc1ccc(-c2nn3c(-c4ccc(C)cc4)nnc3c3ccccc23)cc1 | -9%[46.1 µM] | . | 23%[46.1 µM] | . | . | 73
CN(C(=O)COC(=O)c1cc([N+](=O)[O-])ccc1N1CCOCC1)C1CCCCC1 | . | . | . | . | . | 4
Cc1nc2ccc(NC(=O)c3ccc(Br)o3)cc2s1 | ? | 89% | -4% | 162% | -17% | 42
CCOc1ccc(NC(=O)Cn2c(=O)n(Cc3ccc(C(=O)NCc4ccc5c(c4)OCO5)cc3)c(=O)c3ccccc32)cc1 | -6%[46.1 µM] | . | 0%[46.1 µM] | . | . | 0

Bioassay records as filed in PubChem.
